Laboratory results reported in PubChem BioAssay AID1159580 (chemical genetic matrix, 2015).
Hit rate of the full screen: of about 5,500 compounds, about 2,000 (36%) were called active. Inconclusive results (about 18%) are left out. Cut-off read from the data, not from the text of the source: active = normalized growth mostly below about 0.91 (no sharp cut-off); inconclusive = no clear call, values can overlap the other calls; inactive = mostly above about 0.92. This is one part of the list.

Assay: chemical genetic growth profiling, strain panel (AID 1159580);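 note: tested at 20 µM; growth read once vehicle control cultures reached saturation at 30 °C; 1 = growth at the plate median or of vehicle wells; lower values mean less growth of the strain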
Settings: S. cerevisiae deletion strains, growth OD
[1] = locus YAR019C, strain CDC15, hits give low values
[2] = locus YBL105C, strain PKC1, hits give low values
[3] = locus YBR135W, strain CKS1, hits give low values
[4] = locus YBR136W, strain MEC1, hits give low values
[5] = locus YBR160W, strain CDC28, hits give low values
[6] = locus YDL017W, strain CDC7, hits give low values
[7] = locus YDL028C, strain MPS1, hits give low values
[8] = locus YDL101C, strain DUN1, hits give low values
[9] = locus YDL108W, strain KIN28, hits give low values
[10] = locus YDL132W, strain cdc53, hits give low values
[11] = locus YDL214C, strain PRR2, hits give low values
[12] = locus YDR052C, strain DBF4, hits give low values
[13] = locus YDR226W, strain ADK1, hits give low values
[14] = locus YDR477W, strain SNF1, hits give low values
[15] = locus YER123W, strain YCK3, hits give low values
[16] = locus YER133W, strain GLC7, hits give low values
[17] = locus YFL009W, strain cdc4, hits give low values
[18] = locus YFL029C, strain CAK1, hits give low values
[19] = locus YFR003C, strain YPI1, hits give low values
[20] = locus YFR019W, strain FAB1, hits give low values
[21] = locus YFR028C, strain CDC14, hits give low values
[22] = locus YGR040W, strain KSS1, hits give low values
[23] = locus YGR052W, strain FMP48, hits give low values
[24] = locus YGR092W, strain DBF2, hits give low values
[25] = locus YHR030C, strain SLT2, hits give low values
[26] = locus YHR079C, strain IRE1, hits give low values
[27] = locus YHR082C, strain KSP1, hits give low values
[28] = locus YHR205W, strain SCH9, hits give low values
[29] = locus YIL147C, strain SLN1, hits give low values
[30] = locus YJL095W, strain BCK1, hits give low values
[31] = locus YJL157C, strain FAR1, hits give low values
[32] = locus YJR016C, strain ILV3, hits give low values
[33] = locus YJR066W, strain TOR1 (second series), hits give low values
[34] = locus YJR066W, strain TOR1, hits give low values
[35] = locus YKL048C, strain ELM1, hits give low values
[36] = locus YKL067W, strain YNK1, hits give low values
[37] = locus YKL101W, strain HSL1, hits give low values
[38] = locus YKL193C, strain SDS22, hits give low values
[39] = locus YKL203C, strain TOR2, hits give low values
[40] = locus YLR113W, strain HOG1, hits give low values
[41] = locus YLR133W, strain CKI1, hits give low values
[42] = locus YLR403W, strain SFP1, hits give low values
[43] = locus YML070W, strain DAK1, hits give low values
[44] = locus YMR001C, strain CDC5, hits give low values
[45] = locus YMR205C, strain PFK2 (second series), hits give low values
[46] = locus YMR277W, strain FCP1, hits give low values
[47] = locus YNL006W, strain LST8, hits give low values
[48] = locus YNL020C, strain ARK1, hits give low values
[49] = locus YNL161W, strain CBK1, hits give low values
[50] = locus YNL183C, strain NPR1, hits give low values
[51] = locus YNL207W, strain RIO2, hits give low values
[52] = locus YNL222W, strain SSU72, hits give low values
[53] = locus YNL307C, strain MCK1 (second series), hits give low values
[54] = locus YOL078W, strain AVO1, hits give low values
[55] = locus YOL136C, strain PFK27, hits give low values
[56] = locus YOR061W, strain CKA2, hits give low values
[57] = locus YOR119C, strain RIO1, hits give low values
[58] = locus YOR231W, strain MKK1, hits give low values
[59] = locus YOR329C, strain SCD5, hits give low values
[60] = locus YPL031C, strain PHO85, hits give low values
[61] = locus YPL153C, strain RAD53, hits give low values
[62] = locus YPL204W, strain HRR25, hits give low values
[63] = locus YPL209C, strain IPL1, hits give low values
[64] = locus YPL256C, strain CLN2, hits give low values
[65] = locus YPR025C, strain CCL1, hits give low values
[66] = locus YPR111W, strain DBF20, hits give low values
[67] = strain NNK1, hits give low values
[68] = strain TSCII, hits give low values

Measured: normalized growth

COc1ccc(OC)c2nc3c(nc12)C(=O)c1ccccc1-3
inactive: [1] 0.97 | [2] 0.969 | [3] 0.974 | [4] 0.974 | [5] 0.974 | [6] 0.968 | [7] 0.984 | [8] 0.953 | [9] 0.972 | [10] 0.972 | [11] 0.997 | [12] 0.971 | locus YDR054C, strain cdc34, hits give low values 0.957 | [13] 0.979 | [14] 0.971 | [15] 0.942 | [16] 0.988 | [17] 0.978 | [18] 0.969 | [19] 0.974 | [20] 0.974 | [21] 0.981 | [22] 0.973 | [23] 1 | [24] 0.837 | [25] 0.914 | [26] 0.863 | [27] 1.05 | [28] 0.965 | [29] 0.979 | [30] 0.91 | locus YJL128C, strain PBS2, hits give low values 0.956 | [31] 0.958 | [32] 0.977 | [33] 0.947 | [34] 1 | [35] 0.953 | [36] 0.989 | [37] 0.985 | [38] 0.975 | [39] 1 | [40] 0.899 | [41] 0.967 | [42] 0.932 | [43] 0.979 | [44] 0.971 | [45] 0.996 | [46] 0.976 | [47] 0.973 | [48] 0.94 | [49] 0.958 | [50] 0.99 | [51] 0.971 | [52] 0.974 | [53] 0.945 | [54] 0.975 | [55] 0.958 | [56] 0.938 | [57] 1.05 | [58] 0.902 | [59] 0.966 | [60] 0.935 | [61] 0.929 | [62] 0.94 | [63] 0.96 | [64] 0.902 | [65] 0.979 | locus YPR106W, strain ISR1, hits give low values 0.98 | [66] 0.968 | [67] 0.98 | [68] 0.968

Cc1ccc2nc3c(nc2c1)-c1ccccc1C3=O
active: [8] 0.716 | [11] 0.247 | [12] 0.861 | [14] 0.279 | [15] 0.217 | [16] 0.339 | [20] 0.281 | [22] 0.3 | [23] 0.255 | [24] 0.15 | [25] 0.208 | [26] 0.209 | [27] 0.261 | [28] 0.391 | [30] 0.227 | [31] 0.21 | [33] 0.259 | [34] 0.225 | [35] 0.309 | [36] 0.235 | [37] 0.264 | [39] 0.275 | [40] 0.288 | [41] 0.224 | [42] 0.181 | [43] 0.243 | [45] 0.261 | [48] 0.196 | [50] 0.259 | [53] 0.199 | [55] 0.226 | [56] 0.205 | [57] 0.29 | [58] 0.246 | [60] 0.278 | [61] 0.265 | [62] 0.263 | [64] 0.277 | [67] 0.8 | [68] 0.874
inactive: [1] 0.916 | [2] 0.925 | [3] 0.929 | [4] 0.93 | [5] 0.931 | [6] 0.926 | [7] 0.937 | [9] 0.938 | [10] 0.932 | [13] 0.958 | [17] 0.925 | [18] 0.9 | [19] 0.927 | [21] 0.922 | [29] 0.935 | [32] 0.935 | [38] 0.919 | [44] 0.908 | [46] 0.922 | [47] 0.929 | [49] 0.903 | [51] 0.909 | [52] 0.923 | [54] 0.903 | [59] 0.92 | [63] 0.92 | [65] 0.929 | [66] 0.886
